Compounds with a hit are over-represented: about 3.4% of the library has one in this group of screens.
PAFAH1B3 inh: blocks human PAF acetylhydrolase 1B catalytic subunit 3 | inhibition, % at 3.39 µM | recombinant PAFAH1B3, FP-rhodamine probe, fluorescence polarization | Q15102 | 340,000 compounds, 0.28% hits | AID 492972;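 active = inhibition above the screen-wide average of all tested compounds plus 3 SD, cut at about 25% in these data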
pPAFAH FP inh: pPAFAH (human) enzyme inhibition | Q13093 | recombinant pPAFAH, FP-rhodamine probe fluorescence polarization | inhibition, % at 3.39 µM | 330,000 compounds, 1.5% hits;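 active = inhibition above the mean inhibition across the screen plus 3 SD, cut at about 25% in these data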;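 note: inhibitors block binding of the rhodamine activity-based probe so polarization drops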
PP1 inh: PP1-alpha (human) inhibition in PP5 counter-screen; P62136; purified PP1alpha, OMFP fluorescence; inhibition, % at 6.7 µM; 320,000 compounds, 0.9% hits; AID 2235;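 active = inhibition above the mean inhibition of all tested compounds plus 3 SD, computed separately for each screening campaign, cut at about 15% in these data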
PP5 primary: blocks human protein phosphatase 5 activity; 320,000 compounds, 0.18% hits; P53041; purified PP5c, OMFP substrate fluorescence; inhibition, % at 6.7 µM;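 active = inhibition above the campaign's mean inhibition across all tested compounds plus 3 SD, cut at about 9.5% in these data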
Target sequence (P53041 whole entry, looked up): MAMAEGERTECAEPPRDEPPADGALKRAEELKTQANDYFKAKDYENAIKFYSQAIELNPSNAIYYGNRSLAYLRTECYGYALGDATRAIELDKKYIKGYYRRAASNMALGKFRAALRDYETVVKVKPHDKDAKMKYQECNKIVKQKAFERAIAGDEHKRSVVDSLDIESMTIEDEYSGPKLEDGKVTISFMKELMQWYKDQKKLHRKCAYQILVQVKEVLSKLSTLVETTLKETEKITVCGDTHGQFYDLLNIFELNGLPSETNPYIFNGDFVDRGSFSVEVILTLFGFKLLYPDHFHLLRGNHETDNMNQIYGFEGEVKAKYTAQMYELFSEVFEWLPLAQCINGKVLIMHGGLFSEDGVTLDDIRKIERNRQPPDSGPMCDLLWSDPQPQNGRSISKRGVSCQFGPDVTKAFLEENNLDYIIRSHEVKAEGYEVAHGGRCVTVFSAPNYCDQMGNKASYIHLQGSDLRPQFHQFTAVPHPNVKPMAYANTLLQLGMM
PAFAH1B2 inh: blocks human PAF acetylhydrolase 1b catalytic subunit 2. P68402. recombinant PAFAH1B2, FP-rhodamine activity probe, fluorescence polarization. inhibition, % at 3.39 µM. 340,000 compounds, 1.2% hits. AID 492953;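 active = inhibition above the mean of all tested compounds plus 3 SD, cut at about 24% in these data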
PAFAH2 inh: inhibitors of human PAFAH2 | 340,000 compounds, 0.99% hits | recombinant PAFAH2, FP-rhodamine activity probe, fluorescence polarization | inhibition, % at 3.39 µM | AID 492956 | Q99487;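 active = inhibition above the mean over all tested compounds plus 3 SD, cut at about 30% in these data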;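 note: inhibitors block probe labeling of enzyme so polarization drops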
Numbers stand for hits; – = inactive; · = not tested or not shown.

SMILES | PAFAH1B3 inh | pPAFAH FP inh | PP1 inh | PP5 primary | PAFAH1B2 inh | PAFAH2 inh
Cn1c(SCC(=O)c2ccc(-c3ccccc3)cc2)nnc1-c1ccco1 | – | 30 | – | – | – | –
CNc1ccccc(C(=O)/C=C/c2ccccc2OC)c1=O | – | 28 | – | – | – | –
Oc1ccc(N2CCN(C(=S)NCCc3ccccc3)CC2)cc1 | – | 29 | – | – | – | –
CCN(CC)S(=O)(=O)c1ccc(N2CCOCC2)c(NC(=O)Cc2ccccc2F)c1 | – | – | – | – | – | –
Cn1c(=S)[nH]c2sc3c(c2c1=O)CCC(C(C)(C)C)C3 (stereo not drawn) | – | – | – | – | 44 | –
COc1ccc(C(=O)N/N=C/c2c[nH]c3ccccc23)cc1 | – | – | – | – | – | –
O=C(CN1C(=O)NC2(CCCC2)C1=O)NCCc1ccccc1 | – | – | · | · | – | –
O=C(COC(=O)c1ccc(S(=O)(=O)NCc2ccco2)cc1)Nc1ncc(Cl)cc1Cl | – | 25 | – | – | – | –
CC1CCCC(C)N1C(=O)CSc1nc(N)c(-c2ccccc2)c(=O)[nH]1 (stereo not drawn) | – | – | – | – | 25 | –
CCN(CC)CCOC(=O)c1ccc(NC(=O)CNC(=O)C2CCCCC2)cc1 | – | – | – | – | – | –
CCc1ccc(C2CC(c3ccc(C)cc3)Nc3nc(N)nn32)cc1 (stereo not drawn) | – | – | – | – | 25 | –
COCCn1c(C)cc(C2=NNC(=Nc3ccccc3)SC2)c1C | – | – | – | – | – | –
O=C(O)CCc1ccc(-c2cccs2)n1CCC(=O)O | – | – | – | – | – | –
Clc1ccc(-c2nn3cnnc3s2)c(Cl)c1 | – | – | – | – | – | –
CC1CCCCN1CCNC(=O)c1cc2c(-c3ccccc3F)nn(C)c2s1 (stereo not drawn) | – | – | – | – | – | –
COc1cc([N+](=O)[O-])cc(/C=N/NC(=O)c2ccc(C)nc2)c1O | – | – | 24 | – | – | –
O=C(COC(=O)c1cccnc1Cl)Nc1ncc(Cl)cc1Cl | – | – | – | – | – | –
O=C(NCCc1ccc(Cl)cc1)C1CCCN1C(=O)Nc1ccccc1 (stereo not drawn) | – | – | – | – | 26 | –
Cc1ccc2c(c1)NC(=O)[C@@]1(C)[C@@H](c3ccccc3)[C@H]3COc4ccccc4[C@@H]3N1C2=O | – | – | – | – | – | –
COc1cc(C(C[N+](=O)[O-])c2c(C)[nH]c3ccccc23)cc(OC)c1OC (stereo not drawn) | – | – | – | – | – | –
O=C(COC(=O)CCC1CCCCC1)Nc1ccc(OC(F)F)cc1 | – | 26 | – | – | – | –
Cc1cccc(Nc2nnc(SCC(=O)Nc3cccc(S(=O)(=O)N4CCCCC4)c3)s2)c1 | – | – | – | – | – | –
COc1ccc(Br)c(C(=O)OCC(=O)NC(=O)NC2CCCC2)c1 | – | – | · | · | – | –
CC1(C)Cc2c(C#N)c(N)n(-c3ccccc3)c(=S)c2CO1 | · | – | – | – | · | ·
CCc1nnc(NC(=O)c2ccc(S(=O)(=O)N3CCc4ccccc4C3)cc2)s1 | – | – | – | – | – | –
SMILES | PAFAH1B3 inh | pPAFAH FP inh | PP1 inh | PP5 primary | PAFAH1B2 inh | PAFAH2 inh
Fc1cccc(Cl)c1CSc1nnc(-c2ccncc2)o1 | – | – | – | – | – | –
CCOc1cc(CNCC2CCCO2)cc(Br)c1OCC(N)=O (stereo not drawn) | – | – | 17 | – | – | –
O=C(CCc1ccccc1)NNC(=S)NCc1ccc(Cl)cc1 | – | 28 | – | – | 25 | –
Cc1cc(C(=O)N/N=C2\CC(=O)c3ccccc32)c(C)n1-c1ccccc1 | – | 30.9 | – | – | – | –
NC(=O)c1nsc(C(=O)N(Cc2ccco2)C(C(=O)NCC2CCCO2)c2ccc(F)cc2)c1N (stereo not drawn) | – | · | · | · | – | –
CC(C)Nc1ccc(Cl)cc1[N+](=O)[O-] | · | – | – | – | · | ·
O=C(OCC(=O)N1CCC(c2ccccc2)=N1)c1ccc([N+](=O)[O-])s1 | – | 25.3 | – | – | – | –
CN(C(=O)COc1cc(=O)n(C)c2ccccc12)c1cccc(Cl)c1 | – | 28 | – | – | – | –
COC(=O)c1sc(-c2ccc(C(C)(C)C)cc2)cc1NC(=O)CSCC(=O)O | – | 32 | – | – | – | –
O=c1c2cc(NC(=S)NCc3ccccn3)ccc2nc2n1CCCCC2 | – | – | – | – | – | –
O=C(NC1CCN(S(=O)(=O)c2cccc([N+](=O)[O-])c2)CC1)C1CCCCC1 | – | – | 16 | – | – | –
COc1ccc2c(/C=N/Nc3ccc(C(=O)O)cc3)c[nH]c2c1 | – | 28 | – | – | – | –
COc1ccccc1C1=Nn2c(COc3ccccc3)nnc2SC1 | · | – | – | – | · | ·
Cc1cccc(CS(=O)(=O)Cc2ccc(C(=O)NCCc3ccccc3)o2)c1 | – | 29 | – | – | – | –
O=C(COC(=O)c1c[nH]c2ccccc12)NC1CCCCC1 | – | 28.3 | – | – | – | 83.0
CCCCCCCCSc1nnc2[nH]c(=O)cc(N)n12 | – | – | – | – | – | –
Cc1cccc2c(N=O)c(O)[nH]c12 | 53 | 31 | – | – | 30 | –
CN(C)C(=O)COc1ccc(C(=O)/C=C/c2cccnc2)cc1 | – | – | – | – | – | –
CCN(C1CCCCC1)S(=O)(=O)c1ccc(S(=O)(=O)N2CCN(CCC#N)CC2)cc1 | – | – | – | – | 25 | –
CCC1(CC)NC(=O)N(CC(=O)Nc2sc3c(c2C(N)=O)CCC3)C1=O | – | 28.0 | – | – | – | –
O=C(/C=C/c1ccco1)c1ccc(NC(=O)C23CC4CC(CC(C4)C2)C3)cc1 | – | 32 | – | – | – | –
Nc1c(S(=O)(=O)c2cccc(Cl)c2)c2nc3ccccc3nc2n1/N=C/c1ccc(O)c(O)c1 | · | 71 | – | – | · | ·
CCCC(C)C(=O)Nc1nc(C)c(-c2csc(Nc3cc(OC)ccc3OC)n2)s1 (stereo not drawn) | – | 28 | – | – | – | –
COc1ccccc1CN(C)C(=O)c1sccc1-c1ccccc1 | – | – | – | – | – | –
O=C(COC(=O)CCC1CCCC1)NCc1ccc(Cl)cc1 | – | 30 | – | – | – | –
CCC(=O)Nc1ccc(S(=O)(=O)Nc2cccc(C)c2)cc1OC | – | 30 | – | – | – | –
O=C(CC1C[C@H](C(=O)N2CCOCC2)[C@@]2(CCC3CCCC3)c3[nH]c4ccccc4c3CCN2C1=O)NCc1cccc(C(F)(F)F)c1 (stereo partly drawn) | – | · | · | · | – | –
Cc1ccc(C(=O)CC(=O)c2ccccc2)cc1 | – | – | – | – | – | –
